# High-throughput results as filed in PubChem BioAssay.
# TMEM16A inh – blocks the mouse calcium-activated chloride channel TMEM16A. Q8BHY3. HEK293 TMEM16A/YFP iodide influx fluorescence, ionomycin. normalized B-score (activity score, 25-100; higher = stronger inhibition) at 10 µM. 310,000 compounds, 1.2% hits. AID 588511;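 active = ratio plate-corrected score three or more library SD toward inhibition, starting fluorescence score within five deviations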;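 also: score derived from kinetic fluorescence span divided by baseline fluorescence per well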
# Target sequence (Q8BHY3 whole entry, looked up): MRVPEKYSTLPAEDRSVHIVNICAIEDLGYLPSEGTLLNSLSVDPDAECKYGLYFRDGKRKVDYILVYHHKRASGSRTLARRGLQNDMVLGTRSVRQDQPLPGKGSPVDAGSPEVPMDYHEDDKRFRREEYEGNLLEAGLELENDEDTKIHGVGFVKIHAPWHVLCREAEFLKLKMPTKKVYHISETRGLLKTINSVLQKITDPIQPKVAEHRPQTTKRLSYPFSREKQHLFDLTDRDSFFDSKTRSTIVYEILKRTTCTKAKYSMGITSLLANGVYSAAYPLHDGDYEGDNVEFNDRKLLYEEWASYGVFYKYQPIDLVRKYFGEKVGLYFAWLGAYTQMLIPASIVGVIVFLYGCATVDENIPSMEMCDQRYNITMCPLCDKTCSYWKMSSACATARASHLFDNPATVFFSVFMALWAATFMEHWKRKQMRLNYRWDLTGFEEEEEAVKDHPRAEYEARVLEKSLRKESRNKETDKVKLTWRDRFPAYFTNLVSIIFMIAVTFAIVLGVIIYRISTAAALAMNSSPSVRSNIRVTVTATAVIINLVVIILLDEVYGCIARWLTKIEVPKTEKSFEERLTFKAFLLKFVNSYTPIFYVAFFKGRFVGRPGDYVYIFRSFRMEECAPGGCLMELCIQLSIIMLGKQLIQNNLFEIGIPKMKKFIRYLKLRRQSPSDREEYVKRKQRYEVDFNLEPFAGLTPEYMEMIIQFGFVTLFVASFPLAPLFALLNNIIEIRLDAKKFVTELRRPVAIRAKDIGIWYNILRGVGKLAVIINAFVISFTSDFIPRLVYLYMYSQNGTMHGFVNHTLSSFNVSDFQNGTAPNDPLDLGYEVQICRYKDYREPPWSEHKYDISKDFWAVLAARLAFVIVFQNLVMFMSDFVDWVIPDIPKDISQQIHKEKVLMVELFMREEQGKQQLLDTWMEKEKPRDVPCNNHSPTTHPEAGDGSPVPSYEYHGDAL
# CHT PAM – allosteric activators of human choline transporter CHT; CHT-expressing cells, membrane potential dye, choline EC20; stronger effect = higher value; LV-AA mutant CHT in HEK293 cells; 310,000 compounds, 0.49% hits; B-score at 10 µM; Q9GZV3;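 active = initial fluorescence not abnormally high and integrated response B-score, plate-corrected, over 3 SD above library mean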
# IDE inh – cellular human IDE inhibition; AID 434962; 320,000 compounds, 0.41% hits; HEK cells, FAbetaB cleavage, fluorescence polarization; P14735; inhibition, % at 5.59 µM;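 active = percent inhibition above the average of all tested compounds plus 3 SD, set per screening campaign, cut at about 16% in these data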;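 also: IDE supplied by intact live HEK cells; FP after avidin binding of uncleaved biotin substrate so inhibition keeps polarization high; 0% = DMSO wells and 100% = 60 µM reference IDE inhibitor Ii1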
# IDE cell activ – activators of human insulin-degrading enzyme in cells; P14735; HEK cells, FAbeta-B cleavage, fluorescence polarization; 0% vehicle, 100% cell-free pure enzyme wells; activation, % at 5.96 µM; 340,000 compounds, 0.073% hits; AID 493087;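 active = activation above the mean of all tested compounds plus 3 SD, set per screening campaign, cut at about 17% in these data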
# CHT block – inhibits the human high affinity choline transporter; CHT-expressing cells, membrane potential dye, choline response; stronger effect = lower value; AID 488975; B-score at 10 µM; 310,000 compounds, 0.86% hits; Q9GZV3;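 active = B-score over 3 SD under the library average, and starting fluorescence ratio not unusually high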;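 also: choline stimulus applied at its EC90 after an EC20 pre-addition; B-score computed on integrated fluorescence ratio after choline addition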
# TMEM16A act – mouse TMEM16A channel activation, primary screen; 340,000 compounds, 0.3% hits; HEK293 TMEM16A/YFP-H148Q/I152L, iodide quench fluorescence; stronger effect = lower value; Q8BHY3; B-score at 10 µM;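 active = fluorescence-ratio B-score plate-corrected deviation score at least 3 library SD below zero, with starting fluorescence score within 5 deviations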;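 also: channel opened by trigger with iodide after compound preincubation; score built on the fluorescence ratio of max minus min over baseline; more negative score means more quench and so TMEM16A activation or potentiation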
# The depositor's hits bear a star; i = inactive; . = no result given. Only some compounds are listed: those with a hit (about 2.7% of all), similar ones and a draw of the others.
SMILES,TMEM16A inh,CHT PAM,IDE inh,IDE cell activ,CHT block,TMEM16A act
Cc1cc(/C=N/NC(=O)c2ccccc2F)c(C)n1-c1ccccc1,i,i,-1.3,-1.9,-6.33*,i
COc1cccc(Oc2ccc(N/C=C/C(=O)C(C)(C)C)cc2)c1,25*,i,-0.8,3.6,i,i
NS(=O)(=O)c1ccc(-c2ccc(/C=C3\SC(=S)N(C4CCS(=O)(=O)C4)C3=O)o2)cc1 (configuration not stated),i,i,19.7*,-58.0,i,-4.96*
CCCCc1ccc(NC=C2C(=O)OC3(CCCCC3)OC2=O)cc1,i,i,-2.5,1.5,i,-19.3*
COc1ccc2[nH]c(=O)c(CN(C3CCCCC3)C(c3nnnn3Cc3ccco3)C(C)C)cc2c1 (configuration not stated),100*,i,1.2,1.2,i,i
COc1ccc(N2CC(O)=C(c3nc(C)cs3)C2=N)cc1,i,i,0.0,0.5,i,i
OCCCc1nc2n(n1)C(c1cccs1)C=C(c1ccc(Br)cc1)N2 (configuration not stated),i,i,135.3*,.,i,.
CCN(CC)S(=O)(=O)c1cc(C)ccc1NC(=S)Nc1cccnc1,25*,i,-1.1,0.4,i,i
Cc1ccc(S(=O)(=O)N2CCCCC2)cc1NC(=O)COC(=O)c1cccn1C,.,.,0.5,0.5,.,i
O=C(O)c1ccc2c(=O)n3c(nc2c1)/C(=C/c1ccccc1Br)CC3,i,i,4.7,3.6,i,i
Cc1ccc(NC(=S)NCCSc2ccc(Cl)cc2)cc1,i,i,2.3,-0.5,i,i
Cc1cccc(C)c1-n1cccc1/C=C1\SC(=S)N(c2cccc(C(=O)O)c2)C1=O,100*,i,3.2,-6.0,i,i
Cc1ccc(-c2nnc(SCCC(=O)N3CCOCC3)o2)cc1,i,i,-2.5,6.4,i,-38.8*
CN(Cc1ccccc1)S(=O)(=O)c1ccc(N2CCCC2=O)cc1,.,.,0.4,4.1,.,i
COc1ccc(-c2cc(C(=O)NNC(=O)c3csc(N4CCOCC4)n3)c3ccccc3n2)cc1,i,i,-2.5,1.7,i,i
CC1=C(C(N)=O)C(c2ccccc2[N+](=O)[O-])n2ncnc2N1 (configuration not stated),i,i,-0.8,1.6,i,i
CCCCOc1ccc(C(=O)NNC(=S)NC(=O)CC)cc1,i,i,1.8,-0.7,i,i
CCn1c(Cc2ccccc2)nnc1SCC(=O)c1c(N)n(C2CC2)c(=O)[nH]c1=O,.,.,-4.9,3.0,.,i
COC(=O)C(Nc1ccccc1Cl)(c1cc(C)c(O)c(C)c1)C(F)(F)F (configuration not stated),100*,i,2.1,1.9,i,i
COc1ccc(/C=N/NC(=O)c2cc(Br)ccc2O)cc1Cn1cc(Cl)cn1,100*,i,-1.2,3.0,i,i
Cc1ccc(NC(=O)CSc2ncnc3ccccc23)cc1S(=O)(=O)N1CCOCC1,25*,i,5.3,-14.2,i,i
Cc1c(C(=O)Nc2ccccc2)sc2nc(-c3ccccc3)cn12,i,i,22.6*,-15.3,i,i
COc1cccc(/C=c2\s/c(=C/C(=O)c3ccc(C)cc3)[nH]c2=O)c1OC,i,i,-1.8,-5.1,i,i
O=C(NCCCn1ccnc1)c1ccc(C(F)(F)F)cc1,i,i,-0.8,1.3,i,i
Cc1ccc(NC(=O)CN(C)CC(=O)Nc2cccc(F)c2)cc1S(=O)(=O)N1CCCCCC1,25*,i,6.3,2.6,i,i
SMILES,TMEM16A inh,CHT PAM,IDE inh,IDE cell activ,CHT block,TMEM16A act
NC1=NC[C@H](CC2CCCCC2)N1CCc1cc(C(F)(F)F)cc(C(F)(F)F)c1,i,i,3.5,25.6*,i,i
CCOc1ccc(Br)cc1CC(=O)O,i,i,0.0,4.1,i,i
Cc1cc(C)nc(SCc2nnc(SCC(=O)Nc3ccc(Cl)c(C(F)(F)F)c3)o2)n1,100*,i,-2.0,3.9,i,i
C/C(=N\Nc1nc2c(s1)CCCC2)c1ccc(Cl)cc1,i,i,5.0,2.9,i,-10.5*
NS(=O)(=O)c1ccc(NC=C2C(=O)OC3(CCCCC3)OC2=O)cc1,i,i,1.8,3.3,i,i
COc1ccccc1N1CCN(C(=O)C2CCCN(S(=O)(=O)c3ccc4c(c3)CCCN4C(C)=O)C2)CC1 (configuration not stated),25*,i,6.0,0.0,i,i
Cc1nn(CCCC(=O)NCc2ccc(F)cc2)c(=O)c2nccn12,i,i,0.5,-5.1,i,i
Cn1cc(C(c2ccccn2)c2cn(C)c3ccccc23)c2ccccc21,i,i,-6.4,1.6,i,i
O=C(NC(Nc1ncc(S(=O)(=O)c2ccc([N+](=O)[O-])cc2)s1)(C(F)(F)F)C(F)(F)F)c1ccc(Cl)cc1,100*,i,-3.0,0.6,i,i
COc1ccc(-c2csc(N)n2)cc1,i,i,0.6,-2.7,i,i
Cc1n[nH]c(C)c1N1C(=O)c2cccc3c(Br)ccc(c23)C1=O,i,i,2.3,2.2,-7.37*,i
O=C(CSc1nccc(=O)[nH]1)N1N=C2/C(=C/c3ccco3)CCCC2C1c1ccco1 (configuration not stated),i,i,9.9,6.0,i,i
Cc1c(C)c2ccc(OCC(=O)N3CC[C@@]4(O)CCCC[C@H]4C3)c(C)c2oc1=O,i,i,7.6,1.6,i,i
CC(C)Cn1cnc2c(SCCc3ccccc3)nc(N)nc21,.,.,.,-0.3,.,i
O=C(COc1ccccc1[N+](=O)[O-])N(Cc1ccco1)C1CCS(=O)(=O)C1 (configuration not stated),i,i,0.8,3.9,i,i
C=CC[n+]1c(/C=C/c2ccc(OC(C)=O)c(OC)c2)ccc2ccccc21,i,7.44*,2.8,-0.1,i,i
Cc1cccc(NS(=O)(=O)c2cccc(C(=O)NCC(c3ccc(F)cc3)N3CCOCC3)c2)c1 (configuration not stated),.,.,.,4.9,.,i
CN1C(=O)/C(=C/c2cc(N=Nc3ccccc3)ccc2O)SC1=S,100*,i,-3.9,0.7,i,i
Cc1cc(C)c(C2=Nn3c(C)nnc3SC2C)cc1C (configuration not stated),i,i,-1.5,2.0,i,i
O=C(COc1cccc2cccnc12)Nc1cccc(S(=O)(=O)N2CCCC2)c1,.,.,-2.7,30.1*,.,i
Cc1cccc2c3c([nH]c12)CCN(C)C3,i,i,3.2,2.6,-5.84*,i
